In PMC8384837, “Expanding the binding specificity for RNA recognition by a PUF domain”:

Assays:
Assay in all cases: yeast three-hybrid, YBZ-1, SC-Leu-His + 0.5 mM 3-AT, 4 days
Settings in all cases: tags: N-Gal4 AD-HA kept; label: inside an RPR1-promoter hybrid RNA with tandem MS2 sites; ssRNA
PUM1 PUF domain R1-MWR = PUM1 PUF domain R1-MWR (Homo sapiens, UniProt Q14671 828-1176, S863M;R864W;Q867R)
Method in brief: (§1)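 The interaction score is the log change in how often each variant appears, from input to selection. Frequencies came from PCR-amplified, Illumina-sequenced repeat regions of Pumilio-1 PUF domain libraries grown in strain YBZ-1 (LexA–MS2 coat fusion, HIS3 reporter) alongside matching RNA elements. Input plates were SC-Leu and selection plates were SC-Leu-His + 0.5 mM 3-AT, each for four days, and the log2 calculation used a pseudocount of 1 where a variant was absent.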

PUM1 PUF domain R1-NCS = PUM1 PUF domain R1-NCS (Homo sapiens, UniProt Q14671 828-1176, S863N;R864C;Q867S)
Method in brief: as §1

PUM1 PUF domain R1-CRR = PUM1 PUF domain R1-CRR (Homo sapiens, UniProt Q14671 828-1176, S863C;Q867R)
Method in brief: as §1

PUM1 PUF domain R2-LWL = PUM1 PUF domain R2-LWL (Homo sapiens, UniProt Q14671 828-1176, N899L;Y900W;Q903L)
Method in brief: as §1

PUM1 PUF domain R8-QYG = PUM1 PUF domain R8-QYG (Homo sapiens, UniProt Q14671 828-1176, N1122Q;Q1126G)
Method in brief: as §1

PUM1 PUF domain R5-STR = PUM1 PUF domain R5-STR (Homo sapiens, UniProt Q14671 828-1176, C1007S;R1008T;Q1011R)
Method in brief: as §1

PUM1 PUF domain R5-AFF = PUM1 PUF domain R5-AFF (Homo sapiens, UniProt Q14671 828-1176, C1007A;R1008F;Q1011F)
Method in brief: as §1

PUM1 PUF domain R4-TPA = PUM1 PUF domain R4-TPA (Homo sapiens, UniProt Q14671 828-1176, N971T;H972P;Q975A)
Method in brief: as §1

PUM1 PUF domain R4-SQS = PUM1 PUF domain R4-SQS (Homo sapiens, UniProt Q14671 828-1176, N971S;H972Q;Q975S)
Method in brief: as §1

PUM1 PUF domain R5-CRR = PUM1 PUF domain R5-CRR (Homo sapiens, UniProt Q14671 828-1176, Q1011R)
Method in brief: as §1

PUM1 PUF domain R8-QWF = PUM1 PUF domain R8-QWF (Homo sapiens, UniProt Q14671 828-1176, N1122Q;Y1123W;Q1126F)
Method in brief: as §1

PUM1 PUF domain R2-KRA = PUM1 PUF domain R2-KRA (Homo sapiens, UniProt Q14671 828-1176, N899K;Y900R;Q903A)
Method in brief: as §1

PUM1 PUF domain R4-MNA = PUM1 PUF domain R4-MNA (Homo sapiens, UniProt Q14671 828-1176, N971M;H972N;Q975A)
Method in brief: as §1

PUM1 PUF domain R5-KRN = PUM1 PUF domain R5-KRN (Homo sapiens, UniProt Q14671 828-1176, C1007K;Q1011N)
Method in brief: as §1

PUM1 PUF domain R5-KNS = PUM1 PUF domain R5-KNS (Homo sapiens, UniProt Q14671 828-1176, C1007K;R1008N;Q1011S)
Method in brief: as §1

PUM1 PUF domain R7-ISR = PUM1 PUF domain R7-ISR (Homo sapiens, UniProt Q14671 828-1176, S1079I;N1080S;E1083R)
Method in brief: as §1

PUM1 PUF domain R3-FRA = PUM1 PUF domain R3-FRA (Homo sapiens, UniProt Q14671 828-1176, C935F;Q939A)
Method in brief: as §1

PUM1 PUF domain R3-LSS = PUM1 PUF domain R3-LSS (Homo sapiens, UniProt Q14671 828-1176, C935L;R936S;Q939S)
Method in brief: as §1

PUM1 PUF domain R6-TRE = molecular target: T1, PUM1 PUF domain R6-TRE (Homo sapiens, UniProt Q14671 828-1176, N1043T;Y1044R;Q1047E)
T1 sequence: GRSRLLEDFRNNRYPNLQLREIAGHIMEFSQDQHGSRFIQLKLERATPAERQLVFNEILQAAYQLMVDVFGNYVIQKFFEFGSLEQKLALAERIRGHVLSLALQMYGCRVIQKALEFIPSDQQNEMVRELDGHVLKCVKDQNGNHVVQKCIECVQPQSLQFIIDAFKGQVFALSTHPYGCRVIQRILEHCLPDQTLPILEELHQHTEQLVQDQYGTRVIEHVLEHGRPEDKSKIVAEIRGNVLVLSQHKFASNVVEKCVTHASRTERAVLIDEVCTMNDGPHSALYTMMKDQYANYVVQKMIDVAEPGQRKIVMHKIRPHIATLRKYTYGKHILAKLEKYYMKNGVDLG
Method in brief: as §1

PUM1 PUF domain R3-PHL = PUM1 PUF domain R3-PHL (Homo sapiens, UniProt Q14671 828-1176, C935P;R936H;Q939L)
Method in brief: as §1

PUM1 PUF domain R4-TPA, sequence (Q14671 828-1176 N971T/H972P/Q975A): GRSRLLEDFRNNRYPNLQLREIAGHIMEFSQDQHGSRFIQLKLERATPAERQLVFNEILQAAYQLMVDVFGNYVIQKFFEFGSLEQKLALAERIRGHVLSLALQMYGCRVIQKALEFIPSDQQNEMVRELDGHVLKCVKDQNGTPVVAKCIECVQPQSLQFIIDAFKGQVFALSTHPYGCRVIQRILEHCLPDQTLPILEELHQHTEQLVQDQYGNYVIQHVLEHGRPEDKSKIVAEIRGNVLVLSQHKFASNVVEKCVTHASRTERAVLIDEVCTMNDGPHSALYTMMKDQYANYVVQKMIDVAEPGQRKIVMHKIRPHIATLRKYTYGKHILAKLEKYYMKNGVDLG

In the case of “GGCUAGAACUAGUGGAUCCCCCGGCGCCCGGCGGCUCGAGCCCGGGUAAGUGUAAAUUGUCUGCAUGCCGCCGGGCGCCAUGCCUGCAGGUCGACUCUAGAAAACAUG”, the binding signal (PUM1 PUF domain R1-MWR) is reported as 3.06 log2 enrichment (interaction score), the binding signal (PUM1 PUF domain R1-NCS) is reported as 3.38 log2 enrichment (interaction score) and the binding signal (PUM1 PUF domain R1-CRR) is reported as 0.67 log2 enrichment (interaction score).
In the case of “GGCUAGAACUAGUGGAUCCCCCGGCGCCCGGCGGCUCGAGCCCGGGUAAGUGUAAAUAGUCUGCAUGCCGCCGGGCGCCAUGCCUGCAGGUCGACUCUAGAAAACAUG”, the binding signal (PUM1 PUF domain R2-LWL) is reported as 1.87 log2 enrichment (interaction score), the binding signal (PUM1 PUF domain R8-QYG) is reported as 3.24 log2 enrichment (interaction score) and the binding signal (PUM1 PUF domain R5-STR) is reported as 1.08 log2 enrichment (interaction score). For the same sequence, the binding signal (PUM1 PUF domain R5-AFF) was 2.83 log2 enrichment (interaction score), the binding signal (PUM1 PUF domain R4-TPA) was 3.35 log2 enrichment (interaction score) and the binding signal (PUM1 PUF domain R4-SQS) was 2.72 log2 enrichment (interaction score). For the same sequence, the binding signal (PUM1 PUF domain R5-CRR) was 2.75 log2 enrichment (interaction score) and the binding signal (PUM1 PUF domain R8-QWF) was 2.1 log2 enrichment (interaction score).
“GGCUAGAACUAGUGGAUCCCCCGGCGCCCGGCGGCUCGAGCCCGGGUAAGUGUAAAGAGUCUGCAUGCCGCCGGGCGCCAUGCCUGCAGGUCGACUCUAGAAAACAUG” was tested, and the binding signal (PUM1 PUF domain R2-KRA) was 4.63 log2 enrichment (interaction score).
“GGCUAGAACUAGUGGAUCCCCCGGCGCCCGGCGGCUCGAGCCCGGGUAAGUGUAUAUAGUCUGCAUGCCGCCGGGCGCCAUGCCUGCAGGUCGACUCUAGAAAACAUG” was tested, and the binding signal (PUM1 PUF domain R4-MNA) was 4.12 log2 enrichment (interaction score), the binding signal (PUM1 PUF domain R4-TPA) was 4.12 log2 enrichment (interaction score) and the binding signal (PUM1 PUF domain R4-SQS) was 0.2 log2 enrichment (interaction score).
In the case of “GGCUAGAACUAGUGGAUCCCCCGGCGCCCGGCGGCUCGAGCCCGGGUAAGUGUCAAUAGUCUGCAUGCCGCCGGGCGCCAUGCCUGCAGGUCGACUCUAGAAAACAUG”, the binding signal (PUM1 PUF domain R5-KRN) is reported as 4.24 log2 enrichment (interaction score), the binding signal (PUM1 PUF domain R5-STR) is reported as 5.88 log2 enrichment (interaction score) and the binding signal (PUM1 PUF domain R5-KNS) is reported as 4.54 log2 enrichment (interaction score). For the same sequence, the binding signal (PUM1 PUF domain R5-CRR) was 4.63 log2 enrichment (interaction score).
“GGCUAGAACUAGUGGAUCCCCCGGCGCCCGGCGGCUCGAGCCCGGGUAAGUGUACAUAGUCUGCAUGCCGCCGGGCGCCAUGCCUGCAGGUCGACUCUAGAAAACAUG” was tested, and the binding signal (PUM1 PUF domain R4-TPA) was 3.56 log2 enrichment (interaction score).
“GGCUAGAACUAGUGGAUCCCCCGGCGCCCGGCGGCUCGAGCCCGGGUAAGUUUAAAUAGUCUGCAUGCCGCCGGGCGCCAUGCCUGCAGGUCGACUCUAGAAAACAUG” was tested, and the binding signal (PUM1 PUF domain R7-ISR) was 5.98 log2 enrichment (interaction score).
With “GGCUAGAACUAGUGGAUCCCCCGGCGCCCGGCGGCUCGAGCCCGGGUAAGUGUAAGUAGUCUGCAUGCCGCCGGGCGCCAUGCCUGCAGGUCGACUCUAGAAAACAUG” the binding signal (PUM1 PUF domain R3-FRA) was 5.49 log2 enrichment (interaction score) and the binding signal (PUM1 PUF domain R3-LSS) was 5.06 log2 enrichment (interaction score).
For “GGCUAGAACUAGUGGAUCCCCCGGCGCCCGGCGGCUCGAGCCCGGGUAAGCGUAAAUAGUCUGCAUGCCGCCGGGCGCCAUGCCUGCAGGUCGACUCUAGAAAACAUG”, the binding signal (PUM1 PUF domain R8-QYG) was 3.1 log2 enrichment (interaction score) and the binding signal (PUM1 PUF domain R8-QWF) was 2.87 log2 enrichment (interaction score).
“GGCUAGAACUAGUGGAUCCCCCGGCGCCCGGCGGCUCGAGCCCGGGUAAGUGUAAAUCGUCUGCAUGCCGCCGGGCGCCAUGCCUGCAGGUCGACUCUAGAAAACAUG” was tested, and the binding signal (PUM1 PUF domain R1-MWR) was 3.03 log2 enrichment (interaction score) and the binding signal (PUM1 PUF domain R1-CRR) was 2.5 log2 enrichment (interaction score).
For “GGCUAGAACUAGUGGAUCCCCCGGCGCCCGGCGGCUCGAGCCCGGGUAAGUGUAAAAAGUCUGCAUGCCGCCGGGCGCCAUGCCUGCAGGUCGACUCUAGAAAACAUG”, the binding signal (PUM1 PUF domain R2-LWL) was 6.07 log2 enrichment (interaction score).
In the case of “GGCUAGAACUAGUGGAUCCCCCGGCGCCCGGCGGCUCGAGCCCGGGUAAGUGGAAAUAGUCUGCAUGCCGCCGGGCGCCAUGCCUGCAGGUCGACUCUAGAAAACAUG”, the binding signal (PUM1 PUF domain R6-TRE) is reported as 5.05 log2 enrichment (interaction score).
For “GGCUAGAACUAGUGGAUCCCCCGGCGCCCGGCGGCUCGAGCCCGGGUAAGUGUAAUUAGUCUGCAUGCCGCCGGGCGCCAUGCCUGCAGGUCGACUCUAGAAAACAUG”, the binding signal (PUM1 PUF domain R3-FRA) was 1.3 log2 enrichment (interaction score), the binding signal (PUM1 PUF domain R3-PHL) was 4.16 log2 enrichment (interaction score) and the binding signal (PUM1 PUF domain R3-LSS) was 3.25 log2 enrichment (interaction score).
